Data on four compounds can be found in PubChem BioAssay (EPA / NIEHS).

Active and inactive are the calls of the source. Rule for the calls: active = hit-call score of the fitted dose curve at least 0.9, where 1 is the maximum; inactive = score below 0.9.

What is called AC50 is the concentration at which the activity in the assay is half-maximal.

What all share (settings): mRNA level, 48 h; actives raise or lower the signal
Read-out in experiment [1]: Cyclin D1 (CCND1), CCND1 (gene 595)
The experiment is described as follows: LTEA_HepaRG_CCND1: Life Technologies and Expression Analysis (LTEA) Assay for Cyclin D1 (CCND1) using HepaRG (AID 2283451). An outline of the steps:
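HepaRG plated 48 h, medium switched to serum-free induction medium, chemicals added in duplicate (top 100 uM, half-log steps, 0.5% DMSO) for 48 h, cells lysed, RNA measured by TaqMan qRT-PCR.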

Read-out in experiment [2]: catalase (CAT), CAT (gene 847)
The experiment is described as follows: LTEA_HepaRG_CAT: Life Technologies and Expression Analysis (LTEA) Assay for catalase (CAT) using HepaRG (AID 2283452). An outline of the steps:
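Differentiated HepaRG cells in serum-free induction medium were dosed 48 h in duplicate, eight half-log concentrations from 100 uM in 0.5% DMSO. Transcript measured by TaqMan qRT-PCR, normalised to ACTB/GAPDH/POLR2A, fitted bidirectionally against DMSO.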

Read-out in experiment [3]: flavin-containing dimethylaniline monooxygenases 3 (FMO3), FMO3 (gene 2328)
The experiment is described as follows: LTEA_HepaRG_FMO3: Life Technologies and Expression Analysis (LTEA) Assay for flavin-containing dimethylaniline monooxygenases 3 (FMO3) using HepaRG (AID 2283453). A digest of the protocol:
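Differentiated HepaRG cells in serum-free induction medium, exposed 48 h in duplicate to 8 half-log concentrations up to 100 uM in 0.5% DMSO. FMO3 mRNA by qRT-PCR, normalized to ACTB, GAPDH, POLR2A; bidirectional fit vs DMSO.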

Read-out in experiment [4]: Cytochrome P450 (CYP1A1), CYP1A1 (gene 1543)
The experiment is described as follows: LTEA_HepaRG_CYP1A1: Life Technologies and Expression Analysis (LTEA) Assay for Cytochrome P450 (CYP1A1) using HepaRG (AID 2283454). A digest of the protocol:
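HepaRG, 48 h post-plating switched to serum-free induction medium; 8-pt conc-response (top 100 uM, half-log, 0.5% DMSO), duplicates, 48 h. Lysis in RLT, TaqMan qRT-PCR for CYP1A1; gain or loss vs DMSO.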

Read-out in experiment [5]: CFLAR gene, CFLAR (gene 8837)
The experiment is described as follows: LTEA_HepaRG_CFLAR: Life Technologies and Expression Analysis (LTEA) Assay for CFLAR gene using HepaRG (AID 2283455). A digest of the protocol:
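HepaRG cells were plated for 48 h, switched to serum-free induction medium, then exposed in duplicate for 48 h to 8 concentrations (top 100 uM, half-log steps, 0.5% DMSO). CFLAR mRNA was measured by qRT-PCR, normalized to ACTB, GAPDH and POLR2A.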

Read-out in experiment [6]: Forkhead box O1 (FOXO1), FOXO1 (gene 2308)
The experiment is described as follows: LTEA_HepaRG_FOXO1: Life Technologies and Expression Analysis (LTEA) Assay for Forkhead box O1 (FOXO1) using HepaRG (AID 2283456). A digest of the protocol: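 Differentiated human HepaRG cells in serum-free induction medium were exposed in duplicate for 48 h to eight half-log concentrations (top 100 uM, 0.5% DMSO). FOXO1 mRNA was measured by TaqMan qRT-PCR, normalised to ACTB, GAPDH and POLR2A, and fitted bidirectionally against DMSO.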

Read-out in experiment [7]: growth arrest and DNA damage 45 (GADD45A), GADD45A (gene 1647)
The experiment is described as follows: LTEA_HepaRG_GADD45A: Life Technologies and Expression Analysis (LTEA) Assay for growth arrest and DNA damage 45 (GADD45A) using HepaRG (AID 2283458). An outline of the steps: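 Differentiated HepaRG cells exposed 48 h in serum-free induction medium to 8 concentrations, top 100 uM in half-log steps, 0.5% DMSO. GADD45A mRNA quantified by qRT-PCR, normalized to ACTB, GAPDH and POLR2A; bidirectional fit versus DMSO.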

Read-out in experiment [8]: Forkhead box O3 (FOXO3), FOXO3 (gene 2309)
The experiment is described as follows: LTEA_HepaRG_FOXO3: Life Technologies and Expression Analysis (LTEA) Assay for Forkhead box O3 (FOXO3) using HepaRG (AID 2283459). A digest of the protocol: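 Differentiated human HepaRG cells in serum-free induction medium were exposed in duplicate for 48 h to eight half-log concentrations up to 100 uM in 0.5% DMSO. FOXO3 mRNA was quantified by qRT-PCR, normalized to ACTB, GAPDH and POLR2A, with bidirectional fitting versus DMSO.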

Read-out in experiment [9]: ABC Transporter (ABCB1), ABCB1 (gene 5243)
The experiment is described as follows: LTEA_HepaRG_ABCB1: Life Technologies and Expression Analysis (LTEA) Assay for ABC Transporter (ABCB1) using HepaRG (AID 2283460). A digest of the protocol:
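Differentiated human HepaRG cells, plated 48 h then switched to serum-free induction medium, were exposed in duplicate to eight half-log concentrations up to 100 uM in 0.5% DMSO for 48 h. ABCB1 mRNA was measured by TaqMan qRT-PCR, normalized to ACTB/GAPDH/POLR2A.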

Read-out in experiment [10]: ABC Transporter (ABCC3), ABCC3 (gene 8714)
The experiment is described as follows: LTEA_HepaRG_ABCC3: Life Technologies and Expression Analysis (LTEA) Assay for ABC Transporter (ABCC3) using HepaRG (AID 2283462). A digest of the protocol:
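Human HepaRG, 48 h dosing, 8-pt half-log series from 100 uM, 0.5% DMSO vehicle, duplicates. ABCC3 mRNA by TaqMan qRT-PCR, housekeeping-normalized; bidirectional curve fit vs DMSO.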

Read-out in experiment [11]: ABC Transporter (ABCB11), ABCB11 (gene 8647)
The experiment is described as follows: LTEA_HepaRG_ABCB11: Life Technologies and Expression Analysis (LTEA) Assay for ABC Transporter (ABCB11) using HepaRG (AID 2283463). An outline of the steps:
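Differentiated human HepaRG cells were exposed for 48 h in serum-free induction medium to eight half-log concentrations up to 100 uM in 0.5% DMSO. ABCB11 mRNA was quantified by qRT-PCR, normalized to ACTB, GAPDH and POLR2A, and fitted bidirectionally versus DMSO.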

Read-out in experiment [12]: ABC Transporter (ABCC2), ABCC2 (gene 1244)
The experiment is described as follows: LTEA_HepaRG_ABCC2: Life Technologies and Expression Analysis (LTEA) Assay for ABC Transporter (ABCC2) using HepaRG (AID 2283464). A digest of the protocol:
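HepaRG, 48 h post-plating; serum-free induction medium; cpd 8-pt, 100 uM top, half-log, 0.5% DMSO, duplicate, 48 h. Readout: ABCC2 mRNA by qRT-PCR, norm. ACTB/GAPDH/POLR2A. Bidirectional fit vs DMSO baseline.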

Read-out in experiment [13]: Broad substrate specificity ATP-binding cassette transporter ABCG2 (Homo sapiens) (UniProt Q9UNQ0)
The experiment is described as follows: LTEA_HepaRG_ABCG2: Life Technologies and Expression Analysis (LTEA) Assay for ABC Transporter (ABCG2) using HepaRG (AID 2283465). An outline of the steps:
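Differentiated HepaRG cells in serum-free induction medium were exposed for 48 h, in duplicate, to eight half-log concentrations up to 100 uM in 0.5% DMSO. ABCG2 mRNA was measured by TaqMan qRT-PCR, normalized to ACTB, GAPDH and POLR2A, and fitted bidirectionally versus DMSO.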

Read-out in experiment [14]: ATP-citrate lyase (ACLY), ACLY (gene 47)
The experiment is described as follows: LTEA_HepaRG_ACLY: Life Technologies and Expression Analysis (LTEA) Assay for ATP-citrate lyase (ACLY) using HepaRG (AID 2283466). A digest of the protocol: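 Differentiated human HepaRG cells in serum-free induction medium exposed 48 h, in duplicate, to eight half-log concentrations from 100 uM top in 0.5% DMSO; ACLY mRNA measured by qRT-PCR, normalized to ACTB, GAPDH, POLR2A, fitted bidirectionally versus DMSO.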

Read-out in experiment [15]: Bcl-2 (BAD) gene, BAD (gene 572)
The experiment is described as follows: LTEA_HepaRG_BAD: Life Technologies and Expression Analysis (LTEA) Assay for Bcl-2 (BAD) gene using HepaRG (AID 2283469). An outline of the steps:
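Differentiated human HepaRG cells in serum-free induction medium were exposed in duplicate for 48 h to eight concentrations (top 100 uM, half-log steps, 0.5% DMSO). BAD mRNA was quantified by qRT-PCR normalised to ACTB, GAPDH and POLR2A, with bidirectional fitting versus DMSO.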

Read-out in experiment [16]: Alkaline Phosphatase, Placental (ALPP) gene, ALPP (gene 250)
The experiment is described as follows: LTEA_HepaRG_ALPP: Life Technologies and Expression Analysis (LTEA) Assay for Alkaline Phosphatase, Placental (ALPP) gene using HepaRG (AID 2283468). A digest of the protocol: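 HepaRG, 48 h plating then 48 h dosing, serum-free induction medium, 0.5% DMSO. 8 conc, half-log, max 100 uM, duplicates. Endpoint: ALPP transcript by qRT-PCR, housekeeping-normalized; gain or loss fitted vs DMSO.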

Read-out in experiment [17]: Peroxisomal acyl-coenzyme A oxidase 1 (ACOX1) gene, ACOX1 (gene 51)
The experiment is described as follows: LTEA_HepaRG_ACOX1: Life Technologies and Expression Analysis (LTEA) Assay for Peroxisomal acyl-coenzyme A oxidase 1 (ACOX1) gene using HepaRG (AID 2283467). A digest of the protocol: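 Differentiated human HepaRG cells were exposed in duplicate for 48 h in serum-free induction medium to eight half-log concentrations up to 100 uM in 0.5% DMSO. ACOX1 mRNA was then quantified by TaqMan qRT-PCR, normalized to ACTB, GAPDH and POLR2A.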

Sequence of Broad substrate specificity ATP-binding cassette transporter ABCG2 (Homo sapiens) (Q9UNQ0 whole entry, looked up): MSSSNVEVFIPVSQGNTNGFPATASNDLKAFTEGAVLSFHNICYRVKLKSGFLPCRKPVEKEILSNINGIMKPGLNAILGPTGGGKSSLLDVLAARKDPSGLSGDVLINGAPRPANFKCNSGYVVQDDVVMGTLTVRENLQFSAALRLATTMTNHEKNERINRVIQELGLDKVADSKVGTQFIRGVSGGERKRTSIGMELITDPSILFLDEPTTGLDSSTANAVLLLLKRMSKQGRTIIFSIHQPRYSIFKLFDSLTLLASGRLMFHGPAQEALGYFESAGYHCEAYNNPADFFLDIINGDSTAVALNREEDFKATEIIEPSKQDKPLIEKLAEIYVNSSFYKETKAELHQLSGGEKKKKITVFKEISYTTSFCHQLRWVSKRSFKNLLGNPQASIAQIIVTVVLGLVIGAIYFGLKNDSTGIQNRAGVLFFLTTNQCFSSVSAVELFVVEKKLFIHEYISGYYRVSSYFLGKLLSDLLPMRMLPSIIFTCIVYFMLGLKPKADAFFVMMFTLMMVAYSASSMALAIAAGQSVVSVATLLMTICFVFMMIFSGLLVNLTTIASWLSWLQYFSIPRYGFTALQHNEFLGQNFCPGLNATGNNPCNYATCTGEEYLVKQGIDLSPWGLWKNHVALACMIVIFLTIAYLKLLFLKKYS

Consider `CCCCCCC(CCCCCCCCCCC(=O)OCC(COC(C)=O)OC(C)=O)OC(C)=O` (centres undefined), for which the call in [1], in [2], in experiment [3], in [4], in experiment [5] and in [6] was inactive. Moreover, the call in [7], in experiment [8], in [9], in [10], in experiment [11] and in experiment [12] was inactive. In addition, the outcome in experiment [13], in [14] and in experiment [15] was inactive.

`CC(C)OC(=O)C(C)(C)Oc1ccc(C(=O)c2ccc(Cl)cc2)cc1`: the compound was called inactive in experiment [1], in [3], in experiment [5], in experiment [6], in [8] and in [9]. Further, the compound was called inactive in experiment [10], in experiment [11], in experiment [12], in experiment [13], in [14] and in experiment [15]. For the same compound, the AC50 in experiment [4] is 50 µM (active); in experiment [7], 0.0536 µM (active).

`CC(C)c1cccc(C(C)C)c1`: the call in experiment [1], in [3], in experiment [5], in experiment [6], in experiment [7] and in experiment [8] was inactive. Also, the call in experiment [9], in [10], in experiment [12], in [13], in experiment [14] and in experiment [16] was inactive. The result in [15] was inactive. Further, the half-maximal activity concentration (AC50) in experiment [4] is 66.1 µM (active).

On to `CCCCCCCC(=O)OC`, for which the outcome in [1], in experiment [4], in experiment [5], in experiment [6], in experiment [7] and in [8] was inactive. Further, the result in [9], in experiment [10], in experiment [11], in experiment [12], in [13] and in experiment [14] was inactive. Besides, the call in [17], in experiment [16] and in [15] was inactive. Also, the AC50 in experiment [3] is 12.1 µM (active).
